The source of these data is the supplement of paper PMC12636033.

± gives the standard deviation of the averaged measurements. Over roughly 33,000 sequences, “E-score (rank enrichment, -0.5 to 0.5)” has its median near -0.0068; the highest 2% begin near 0.24. The entries come from a sample that favours the highest values as a whole.

The test system of this assay is muMax20 (Max(13-93) K31hArg/K57hArg, M65Nle). Put plainly: PBM 8-mer E-score (E-score (rank enrichment, -0.5 to 0.5)); higher = stronger preferential binding. How it is done:
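Protein binding microarray (universal PBM chip covering all 10-mers in fixed probe flanks) with chemically synthesized human Max(13-93) bHLH-LZ analogs (not full-length Max) bearing noncanonical residues (hArg, Tha, Aib, Nle at 65) and aromatic Cys staples. Read-out per 8-mer (and its reverse complement): E-score (rank-based enrichment, -0.5 to 0.5) and Z-score of median probe intensity.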
In the case of CACAATAA, the “PBM 8-mer E-score” value is 0.151 ± 0.0047. Regarding TCTCGACA, the “PBM 8-mer E-score” value worked out at -0.0258 ± 0.011. As to ACCCACGA, the “PBM 8-mer E-score” value is 0.0663 ± 0.055. The figure for GTTATTTA is 0.222 ± 0.014; for CAGAACTC it is -0.171 ± 0.057; for CCGTTAAA it is -0.00804 ± 0.013. The figure for ATCATGAT is 0.289 ± 0.0047. The figure for AATGAATC is -0.0408 ± 0.034; for GGGGCACA it is 0.0581 ± 0.01; for AACATAAG it is 0.13 ± 0.07. For CCCCAGTA, the “PBM 8-mer E-score” value was 0.0363 ± 0.019. The figure for AATTTGCA is 0.149 ± 0.052. The result for AAAAAAAT reads 0.168 ± 0.066; that for ACATCCGC, -0.188 ± 0.099; that for AAAAGGCC, 0.294 ± 0.089. With AGACGTGA, the “PBM 8-mer E-score” value is 0.104 ± 0.027. The result for GATTAACA reads 0.156 ± 0.037; that for GACCACAC, 0.0455 ± 0.029; that for ATAGGACC, -0.0994 ± 0.04. As to CCAAATAC, the “PBM 8-mer E-score” value was 0.13 ± 0.031. The figure for GTCGGACA is -0.2 ± 0.096; for ATGATATA it is 0.266 ± 0.048.

In the case of AGGTTAGG, the “PBM 8-mer E-score” value is 0.0305 ± 0.073. The figure for AACAACGA is 0.147 ± 0.012. The figure for GAAAGGCC is -0.109 ± 0.036. The result for CAAGTATA reads 0.187 ± 0.011.

Turning to AGAATAAT, the “PBM 8-mer E-score” value was found to be 0.116 ± 0.05.

For GTAACAAA, the “PBM 8-mer E-score” value turned out to be 0.197 ± 0.067. The result for ATATTATA reads 0.308 ± 0.012; that for TAAGAGAA, -0.0222 ± 0.03; that for AAAATACA, 0.159 ± 0.058.

In the case of TCCATGCA, the “PBM 8-mer E-score” value turned out to be 0.105 ± 0.07. The result for ATGCGCAC reads -0.00186 ± 0.029; that for CCCCCGAC, -0.232 ± 0.054; that for GTTAGAAC, -0.0507 ± 0.042. The result for AGGTCCGC reads -0.129 ± 0.034. As to ATTGACTA, the “PBM 8-mer E-score” value is -0.0128 ± 0.0061.

For the sequence AGCACGTA, the “PBM 8-mer E-score” value was found to be 0.0788 ± 0.0046. The result for CACGCGGA reads 0.289 ± 0.066; that for CTCTATGA, -0.000995 ± 0.044. Turning to TTACAAAA, the “PBM 8-mer E-score” value is 0.126 ± 0.043. In the case of TTCCCGAA, the “PBM 8-mer E-score” value came to -0.0933 ± 0.0092.

On to CAAAAACC, for which the “PBM 8-mer E-score” value stood at 0.237 ± 0.016. The figure for CATCGGGC is -0.209 ± 0.08; for CCAATCCG it is -0.198 ± 0.078. With ATGTTGTA, the “PBM 8-mer E-score” value was found to be 0.284 ± 0.016. For ATTATAAT, the “PBM 8-mer E-score” value is 0.201 ± 0.042. As to GCCTCAGA, the “PBM 8-mer E-score” value was -0.218 ± 0.018. For the sequence ATCACCTC, the “PBM 8-mer E-score” value stood at 0.0702 ± 0.029. The result for GCGCGAAC reads -0.0762 ± 0.17; that for CTGTTACA, 0.0334 ± 0.0084. The figure for ATCCTAGC is 0.247 ± 0.0046.

Regarding AATGACTC, the “PBM 8-mer E-score” value is 0.152 ± 0.015.

For the sequence ATATATGC, the “PBM 8-mer E-score” value turned out to be 0.0936 ± 0.17. The figure for AGTAACAT is 0.289 ± 0.038; for ATTAATAC it is 0.266 ± 0.021.

For the sequence GGTATACA, the “PBM 8-mer E-score” value is 0.109 ± 0.022. The result for ACACCGAT reads -0.183 ± 0.16; that for AACGTGAT, 0.272 ± 0.01. Consider AATGTGAA, for which the “PBM 8-mer E-score” value is 0.211 ± 0.056. The result for CGTGAAAA reads 0.213 ± 0.11; that for GCCGGTCA, -0.116 ± 0.078; that for AATGCATC, 0.129 ± 0.082. The result for CTTTTCAC reads 0.311 ± 0.078.

For GTTATATA, the “PBM 8-mer E-score” value was determined as 0.25 ± 0.023. The result for CAACAATA reads 0.324 ± 0.022; that for AGTACTAT, -0.0269 ± 0.035.

With GATGTTGA, the “PBM 8-mer E-score” value stood at -0.00209 ± 0.012. Turning to AAACAAAT, the “PBM 8-mer E-score” value turned out to be 0.284 ± 0.031. On to ACGGTGCG, for which the “PBM 8-mer E-score” value worked out at -0.17 ± 0.023. The figure for AGCACGTG is 0.436 ± 0.07; for ACATGTAC it is 0.286 ± 0.021; for ATACGTGA it is 0.068 ± 0.019. The figure for ATTTTCAC is -0.00186 ± 0.074; for CCCAGAGC it is -0.115 ± 0.017. The result for AAACGTGG reads 0.201 ± 0.0053; that for AAACGTGT, 0.169 ± 0.1.

Take CCTGAAAG: the “PBM 8-mer E-score” value came out at 0.0218 ± 0.0043. The figure for ATGGTCGG is 0.12 ± 0.014; for AAGCACGA it is 0.0985 ± 0.076; for GAGTCCAA it is -0.159 ± 0.12. Turning to ATCTGTAC, the “PBM 8-mer E-score” value was 0.157 ± 0.1. In the case of CACGCGGG, the “PBM 8-mer E-score” value was 0.154 ± 0.086. The figure for AGGGGTCG is -0.0534 ± 0.037; for ATCTCTCC it is -0.0165 ± 0.16; for CACACGCG it is 0.258 ± 0.038.
